An excerpt weighted towards active compounds, which were near 4.7% of everything screened.
D1 antagonist = human D1 dopamine receptor antagonism. HEK293 TREx D1 cells, calcium flux, dopamine EC80; stronger effect = lower value. P21728. 360,000 tested, 3.2% active. activity change, negative = inhibition, % at 10 µM; in the data active = activity change below about -30%; note: % is set by controls: 0 for no effect and ±100 for the full control effect
Target sequence (P21728 whole entry, looked up): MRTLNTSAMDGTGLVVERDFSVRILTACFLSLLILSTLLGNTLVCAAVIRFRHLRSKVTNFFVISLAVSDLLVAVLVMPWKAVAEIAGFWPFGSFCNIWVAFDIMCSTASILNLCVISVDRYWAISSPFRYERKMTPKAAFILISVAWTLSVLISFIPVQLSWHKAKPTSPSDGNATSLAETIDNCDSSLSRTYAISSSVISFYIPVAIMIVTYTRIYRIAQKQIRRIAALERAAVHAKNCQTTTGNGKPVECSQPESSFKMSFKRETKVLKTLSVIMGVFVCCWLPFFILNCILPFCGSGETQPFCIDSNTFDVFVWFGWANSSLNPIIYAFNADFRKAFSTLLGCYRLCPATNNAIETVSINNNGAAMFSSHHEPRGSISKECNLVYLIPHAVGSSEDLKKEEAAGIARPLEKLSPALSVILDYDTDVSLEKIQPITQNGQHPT
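Compound effects on dopamine-evoked calcium signalling were measured in tetracycline-induced HEK293 Trex D1 cells. Dopamine at EC80 followed a 180 s compound pre-read, and fluorescence was tracked kinetically for 180 s more.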
TRHR PAM = TRH receptor (human) allosteric enhancement; TRHR cells, fluo-8 calcium fluorescence, EC20 TRH enhancement; enhancement, % at 2 µM; 360,000 tested, 0.66% active; AID 493056; in the data active = enhancement above about 30%; note: 0% is about no effect
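TRHR-expressing cells loaded with fluo-8 calcium dye were read kinetically (ex 480/em 530) during compound addition, then stimulated with an EC20 of TRH (10 nM final). Enhancement of the Gq-mediated intracellular calcium response was scored.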
D1 agonist = agonists of human D1 dopamine receptor | P21728 | HEK293 T-REx D1 cells, calcium flux, agonist mode | activation, % at 2 µM | 360,000 tested, 1% active | AID 504660; note: 0% is about no effect
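Tetracycline-induced HEK293 TREx D1 cells, force-coupled to calcium signalling, were dye-loaded with a no-wash calcium kit. Compound was pin-added after a 10 s baseline. Fluorescence was read kinetically at 1 cycle/s for 180 s, with calcium rises flagged as agonism.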
TRHR ag = TRH receptor (human) agonism | 360,000 tested, 0.18% active | TRHR cells, calcium flux fluo-8, FDSS agonist mode | activation, % at 2 µM; note: 0% is about no effect
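Agonist-mode FDSS calcium read (Ex 480/Em 530, 1 s cycles) in 1536-well TRHR cells with fluo-8 dye, after 10-cycle baseline and 23 nL compound addition; TRH at EC20 (10 nM final) added afterwards for the enhancer phase.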
D1 PAM = potentiators of human D1 dopamine receptor; HEK293 TREx D1 cells, calcium flux, dopamine EC20 potentiation; potentiation, % at 10 µM; 360,000 tested, 0.036% active; AID 504651; in the data active = potentiation above about 30%; note: 0% is about no effect
Active calls of the source: *; . = not tested or not shown. Cut-off read from the data, not from the text of the source, unless noted: active = activation above about 30%; inactive = the rest.

SMILES	D1 antagonist	TRHR PAM	D1 agonist	TRHR ag	D1 PAM
C=CCn1c(SCC(=O)Nc2nncs2)nnc1-c1ccco1	-13	1	3	0	.
Cc1c(C(=O)NCc2ccc(Cl)cc2)sc2nc3n(c(=O)c12)CCCC3	3	19	3	1	2
COC(=O)NC1c2ccccc2Oc2ccccc21	0	4	75*	-1	-8
COc1ccc(C(=O)Nc2nnc(S(=O)(=O)N3CCCc4ccccc43)s2)cc1	-10	0	-1	0	-3
CC(=O)C1=C(C)NC(SCC(=O)c2ccc(F)cc2)=C(C#N)C1c1ccco1 (centres undefined)	-1	6	7	0	-1
COc1ccc(NC(=O)CSc2ccccn2)cc1OC	2	-6	0	0	-3
O=C(CNCC1CCCCC1)Nc1ccc(OC(F)(F)F)cc1	-42*	-14	93*	12	-3
COc1ccc(CNC(=O)c2ccc(NC(=O)N3CCSc4ncccc43)cc2)cc1OC	-5	2	1	0	1
O=C(/C=C/c1ccc([N+](=O)[O-])cc1)NCCSc1ccccc1	-30*	10	12	0	-3
Oc1ccc(-c2nc3ccccc3s2)c(O)c1	-37*	2	1	0	-2
Cc1ccc2oc(-c3cc(NC(=O)Cc4ccccc4)ccc3Cl)nc2c1	-16	-1	8	3	-3
Cc1ccccc1C(=O)Nc1cccc(-c2ccc(N3CCOCC3)nn2)c1	-37*	-3	5	-1	-1
O=C(CN1CCN(c2ccc(Cl)cc2)CC1)Nc1ccc(Cl)c(C(F)(F)F)c1	12	0	1	0	0
CSCCC1NC(=O)N(CC(=O)Nc2ccc(-c3ccccc3)cc2)C1=O (centres undefined)	12	2	6	1	-5
CN(c1cccc(Cl)c1)S(=O)(=O)c1cccc(C(=O)NN2CCOCC2)c1	-37*	7	5	-1	.
COc1ccc(-c2nn(C)c3sc(C(=O)N4CCOCC4)cc23)cc1OC	-60*	4	1	0	-3
CCCC(C(=O)Nc1ccncc1)c1ccccc1 (centres undefined)	-40*	-11	9	1	-6
COc1ccc(NC(=O)C(NS(=O)(=O)c2cccs2)C(C)C)cc1Cl (centres undefined)	-2	-6	3	0	-4
COc1ccc(Nc2nc(C)nc(N)c2S(=O)(=O)c2ccccc2)cc1	14	8	1	0	-4
CCc1ccc(OC2=NS(=O)(=O)c3ccccc32)cc1	.	8	-2	1	-4
CCOc1cc2c(cc1OCC)C(C(=O)O)C(c1cc(Br)c(O)c(OC)c1)N(C)C2=O (centres undefined)	-32*	-2	1	0	-2
CN(C)S(=O)(=O)N(CC(=O)NCc1ccccc1)c1ccccc1	-19	-6	1	0	1
O=C(Nc1nccs1)c1ccc(CSc2nnnn2-c2ccccc2)cc1	-34*	2	9	-1	1
O=C(NN1CCOCC1)c1cccc(Cl)c1	7	-2	1	1	-2
Cn1c(CNC(=O)C2CCC(=O)N(CCc3cccc(F)c3)C2)nc2ccccc21 (centres undefined)	27	-6	1	0	-6
SMILES	D1 antagonist	TRHR PAM	D1 agonist	TRHR ag	D1 PAM
CCC(Sc1nc2n[nH]c(C)c2c(=N)n1-c1cccc(Cl)c1C)C(=O)N(CC)CC (centres undefined)	-41*	-3	1	0	5
Cc1ccc2nc(SCC(=O)NCc3ccc(F)cc3)[nH]c2c1	-45*	1	51*	-2	-9
CCCNc1ncnc2onc(C)c12	-1	13	4	0	3
CCOC(=O)C1CCN(C(=O)c2cc(S(=O)(=O)N3CCOCC3)ccc2C)CC1	3	31*	0	0	-3
CCO/N=C(\C)c1c(O)cc(C(C)C)n(-c2ccccc2)c1=O	-36*	3	1	0	-4
CCN1CCc2c(sc(NC(=O)c3ccc(S(=O)(=O)N(CC)c4ccccc4)cc3)c2C(N)=O)C1	-20	15	148*	74*	-4

Screens from PubChem BioAssay.
